# Active and inactive are the calls of the source. How the calls were made is not given here.
# Assay: fluorescence polarization artefacts, biochemical, 57K campaign, artefact control, dose response (AID 1342)
# Conditions: PKD fluorescence polarization interference counter-screen
structure (smiles),measurement,value
C/C(=N\Nc1ncc(Cl)cc1Cl)c1ccccn1,IC50,16.7 µM (inactive)

# From PubChem BioAssay AID1342 (University of Pittsburgh Molecular Library Screening Center, 2008)
